Measured values reported in PubChem BioAssay (NCATS).
Inconclusive results are not listed. Activity calls are given as the source filed them. The call rests on the fitted dose curve; in most records, active means well fitted curve in the direction sought with a large enough effect; inconclusive means small, poorly fitted or top-dose-only effect, or another doubt; inactive means no such curve, though single readings can be large; an effect the other way counts as inactive or inconclusive. Numbered stars: 1 amine (or outer) side, 2 acyl side, 3 side chain; on linkers, the order of the positions; unused ones are H or OH. Bridge positions count the residues as written; N and C are the ends. Square brackets hold non-standard residues; d marks the D form. Peptide text beside a SMILES is read from it. ξ: configuration not given here. Phe(3R-OH) = O=C([C@@H](N[*:1])[C@H](O[*:3])c1ccccc1)[*:2]; NMeTrp(4-OMe) = CN[C@@H](Cc1c[nH]c2cccc(OC)c12)C(=O)O; ξThr(3R)(O-yl) = C[C@@H](O[*:3])C(N[*:1])C(=O)[*:2]; NMeThr(3ξ) = CN[C@H](C(=O)O)C(C)O; NMeL = CN[C@@H](CC(C)C)C(=O)O; NMeV = CN[C@H](C(=O)O)C(C)C; ξIle = CC[C@H](C)C(N)C(=O)O; ξV = CC(C)C(N)C(=O)O

Key:
[1] = test system: Zika virus NS2B-NS3 protease (linked construct); assay: Primary screen NINDS Rhodamine qHTS for Zika virus inhibitors (AID 1347160); further: nearly all actives have a fitted effect of over 55% in size
Method in brief: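 Percent inhibition, normalized to uninhibited and enzyme-free controls, is fitted to a 4-parameter Hill equation. Fluorescence change comes from a 15-min cleavage of 1.5 microM bis-peptide Rhodamine110 substrate by 25 nM linked NS2B-NS3 at room temperature.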

[2] = OV-KATE Cancer Cell Toxicity qHTS against the NCATS CANVASS Library (AID 1347345)
Method in brief: (§1)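 1000 cells/well seeded and rested 4 h at 37 °C before pin transfer of compounds in an 11-pnt series. Exposure 72 h at 37 °C/5% CO2; viability by CellTiter-Glo luminescence after 15 min at room temperature.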

[3] = HPAF-II Cancer Cell Toxicity qHTS against the NCATS CANVASS Library (AID 1347346); further: potency means the concentration at half of the fitted maximal effect; nearly all actives have a fitted effect of over 55% in size
Method in brief: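 HPAF-II cells were seeded at 1000 cells/well, allowed to settle for 4 h at 37 degrees C, then exposed to compounds in an 11-point series for 72 h. Viability was read by CellTiter-Glo luminescence.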

[4] = UWB1.289 Cancer Cell Toxicity qHTS against the NCATS CANVASS Library (AID 1347347); further: series mostly up to about 38 µM; nearly all actives have a fitted effect of over 60% in size
Method in brief: as §1

[5] = OV-SAHO Cancer Cell Toxicity qHTS against the NCATS CANVASS Library (AID 1347348); further: series mostly up to about 38 µM; nearly all actives have a fitted effect of over 55% in size
Method in brief: as §1

[6] = SW1088 Cancer Cell Toxicity qHTS against the NCATS CANVASS Library (AID 1347350); further: series mostly up to about 38 µM; nearly all actives have a fitted effect of over 75% in size
Method in brief: as §1

[7] = U-118MG Cancer Cell Toxicity qHTS against the NCATS CANVASS Library (AID 1347351)
Method in brief: as §1

[8] = COV-362 Cancer Cell Toxicity qHTS against the NCATS CANVASS Library (AID 1347352); further: series mostly up to about 38 µM
Method in brief: (§2)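 Cells were seeded at 1000 per well and allowed to settle 4 hours at 37 degrees C before pin transfer of compounds as an 11-point series. Viability was read by CellTiter-Glo luminescence after 72 hours' exposure.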

[9] = A2780 Cisplatin Sensitive Ovarian Cancer Cell Toxicity qHTS against the NCATS CANVASS Library (AID 1347353); further: series mostly up to about 46 µM; nearly all actives have a fitted effect of over 60% in size
Method in brief: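 A2780 cisplatin-sensitive cells (750 per well) were seeded, left 4 h at 37 °C, then pin-dosed in an 11-point series. After 72 h at 37 °C/5% CO2, viability was measured as ATPLite luminescence.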

[10] = UWB1.289-WTBRCA1 Cancer Cell Toxicity qHTS against the NCATS CANVASS Library (AID 1347354)
Method in brief: as §2

[11] = HPAF-II 24hr Apoptosis Induction qHTS against the NCATS CANVASS Library (AID 1347356)
Method in brief: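 HPAF-II cells (500/well) in DMEM + 10% FBS were treated with an 11-point compound series for 24 hours at 37 degrees C. Caspase-3/7 activity was then read by Caspase-Glo DEVD luminescence after 15 min.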

[12] = HEK293 18hr Apoptosis Induction qHTS against the NCATS CANVASS Library (AID 1347357)
Method in brief: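 HEK293 cells (500 per well, DMEM with 10% FBS) were treated with natural products, incubated 18 hours at 37 degrees C, then caspase-3/7 activity was read by Caspase-Glo luminescence after 15 min at room temperature.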

[13] = HEK293 24hr Apoptosis Induction qHTS against the NCATS CANVASS Library (AID 1347359)
Method in brief: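 Caspase-3/7 activation measured as luminescence from the DEVD-based Caspase-Glo reagent, 15 min at room temperature, following 24-hour compound treatment of HEK293 cells.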

[14] = HEK293 12hr Apoptosis Induction qHTS against the NCATS CANVASS Library (AID 1347361)
Method in brief: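 Read-out: Caspase-Glo 3/7 luminescence (DEVD substrate), 15 min RT. Preceded by 12 h compound exposure of HEK293, 500 cells/well, 11-pt qHTS titration; doxorubicin titration as control.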

[15] = target: Luciferin 4-monooxygenase (Photinus pyralis) (UniProt P08659); assay: Firefly luciferase counterscreen qHTS: Assay Interference Panel against the NCATS CANVASS Library (AID 1347363); further: series mostly up to about 57 µM
Chain of Luciferin 4-monooxygenase (Photinus pyralis) (P08659 whole entry, looked up): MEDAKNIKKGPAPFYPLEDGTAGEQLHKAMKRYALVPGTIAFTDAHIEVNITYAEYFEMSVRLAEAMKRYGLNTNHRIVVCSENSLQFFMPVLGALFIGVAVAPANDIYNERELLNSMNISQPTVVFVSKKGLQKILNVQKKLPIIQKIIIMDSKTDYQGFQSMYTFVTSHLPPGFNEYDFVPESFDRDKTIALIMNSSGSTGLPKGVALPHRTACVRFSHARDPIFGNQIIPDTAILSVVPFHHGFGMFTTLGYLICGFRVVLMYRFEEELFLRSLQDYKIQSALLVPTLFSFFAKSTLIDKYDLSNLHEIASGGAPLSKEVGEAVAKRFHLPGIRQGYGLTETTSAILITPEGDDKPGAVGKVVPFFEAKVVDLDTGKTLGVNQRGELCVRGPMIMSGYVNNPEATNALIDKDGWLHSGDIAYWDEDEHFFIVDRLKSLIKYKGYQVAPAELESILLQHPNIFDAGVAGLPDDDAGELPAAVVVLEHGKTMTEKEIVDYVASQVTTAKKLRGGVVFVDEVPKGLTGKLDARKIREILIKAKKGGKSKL
Method in brief: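 Luminescence inhibition readout: compounds (11-point qHTS) sat 15 min at room temperature with substrate mix (0.013 mM luciferin and ATP), then firefly luciferase was added and signal read 5 min later.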

[16] = KB-8-5-11 Cancer Cell Toxicity qHTS against the NCATS CANVASS Library (AID 1347364); further: nearly all actives have a fitted effect of over 75% in size
Method in brief: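 KB-8-5-11 cells (500/well) in DMEM + 10% FBS were exposed to compounds in an 11-point qHTS series for 72 hr at 37C, 5% CO2. Viability was read by CellTiter-Glo luminescence.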

[17] = KB-3-1 Cancer Cell Toxicity qHTS against the NCATS CANVASS Library (AID 1347366); further: nearly all actives have a fitted effect of over 75% in size
Method in brief: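 KB-3-1 cells (500 cells/well) in DMEM + 10% FBS were treated with compounds for 72 hr at 37C, 5% CO2. Viability was read as CellTiter-Glo luminescence after 10 minutes at room temperature.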

[18] = qHTS for ATAD5 Agonist screened against the NCATS CANVASS Library (AID 1347367);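 further: luciferase reporter driven by ATAD5 which rises upon DNA damage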
Method in brief: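 HEK293T cells stably carrying an ATAD5-controlled luciferase reporter (2000 cells/well) attached for 5 hr, then received compounds in an 11-point series for 16hr at 37C. Luminescence was read after a 30 min room-temperature reagent step.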

[19] = MCF7 Cancer Cell Toxicity qHTS against the NCATS CANVASS Library (AID 1347369)
Method in brief: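 MCF7, 500 cells/well; cpds 11-pt qHTS; 72 hr, 37C/5% CO2; CellTiterGlo ATP luminescence.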

Measured: Potency

CC[C@H](C)C(NC(=O)[C@@H](NC)C(C)C)C(=O)NC1C(=O)N(C)[C@@H](C(C)O)C(=O)N[C@@H](C(C)C)C(=O)N(C)[C@@H](CC(C)C)C(=O)NC(C(C)C)C(=O)N(C)[C@@H](C(C)C)C(=O)N(C)[C@@H](Cc2c[nH]c3cccc(OC)c23)C(=O)N[C@@H](C(C)C)C(=O)N[C@@H]([C@H](O)c2ccccc2)C(=O)N[C@@H](C(C)C)C(=O)O[C@@H]1C (stereo partly drawn) (H-[NMeV][ξIle][ξThr(3R)(O-yl)][NMeThr(3ξ)]V[NMeL][ξV][NMeV][NMeTrp(4-OMe)]V[Phe(3R-OH)]V; ester 3-C)
active: [3] 11.9 µM
inactive: all other assays above
